{
  "source": "PubChem BioAssay (Tox21)",
  "note": "Active and inactive are the calls of the source. Entries that show only a call come without a potency. The call rests on the fitted dose curve; in most records, active means well fitted curve in the direction sought with a large enough effect in the repeat runs; inconclusive means weak or mixed curves; inactive means flat fitted curve, though single readings scatter.",
  "data": [
    {"experiment": "qHTS assay to test for compound auto fluorescence at 460 nm (blue) in HepG2 cell free culture (AID 720685)", "conditions": "Cell-free culture medium, blue autofluorescence 405/460 nm; series mostly up to 91.3 µM", "description": "U.S. Tox21 Program National Center for Advancing Translational Sciences [NCATS] NIH Chemical Genomics Center [NCGC] U.S. Environmental Protection Agency [EPA] National Institutes of Environmental Health Sciences [NIEHS] National Toxicology Program [NTP] U.S. Food and Drug Administration [FDA] Tox21 Assay Overview: Compound auto fluorescence often interferes with screening of the compound library against various biological targets and signaling pathways. Some of these compounds may have fluorophoric properties. Such properties may interfere with the assay outputs resulting in false positives and/or negatives. To decrease such complications and ensure the compound activities are relevant in terms of biological response, the Tox21 10K compound library was screened for auto fluorescence. From the fluorophores used as reporter signals in our screening assays, the auto fluorescence equivalencies of compounds against three fluorophores have been evaluated: Triamterene, Fluorescein and Rose Bengal sodium for blue, green and red fluorescence, respectively. The fluorescence intensities were measured using Excitation/Emission wavelengths at 405/460nm, 485/535nm and 540/590nm for blue, green and red labels, respectively. This assay includes the blue fluorescence data.\nTox21 Assay Protocol Summary: 5 uL of culture medium (MEM containing 10% FBS) per well was dispensed into black wall/clear bottom 1536-well plates using a Multidrop Combi Dispenser (ThermoFisher Scientific, Waltham, MA). After 23 nL compound or DMSO vehicle was transferred into assay plate by a pintool work station (Kalypsys, San Diego, CA), fluorescence intensities in the assay plates were measured by an Envision (PerkinElmer, Shelton, CT) plate reader using three labels for measuring blue, green and red fluorescence at […] 460, 535 and 590nm respectively.", "values": [
      {"smiles": "CC(C)(CO)CO", "Potency": "inactive"},
      {"smiles": "CCOC(=O)c1ccc(O)cc1", "Potency": "inactive"},
      {"smiles": "CC(CN1c2ccccc2Sc2ccccc21)N(C)C", "note": "(stereo not given)", "Potency": "inactive"},
      {"smiles": "CCCN(CCC)C(=O)SCC", "Potency": "inactive"},
      {"smiles": "CCCOC(=O)NCCCN(C)C", "Potency": "inactive"},
      {"smiles": "COC(=O)OC", "Potency": "inactive"},
      {"smiles": "CC1=CC(=O)CC(C)(C)C1", "Potency": "inactive"},
      {"smiles": "NCCNCCNCCN", "Potency": "inactive"},
      {"smiles": "CN1CCCC1=O", "Potency": "inactive"},
      {"smiles": "CCCCCCCCO", "Potency": "inactive"},
      {"smiles": "CCc1cccc(O)c1", "Potency": "inactive"},
      {"smiles": "Cc1ccc(Cl)cc1", "Potency": "inactive"},
      {"smiles": "CCCCCNCCCCC", "Potency": "inactive"},
      {"smiles": "CC(=O)OC/C=C(\\C)CCC=C(C)C", "Potency": "inactive"},
      {"smiles": "CCCCCCCCCCCC(=O)N(C)CC(=O)O", "Potency": "inactive"},
      {"smiles": "Nc1cccc(C(F)(F)F)c1", "Potency": "inactive"},
      {"smiles": "NC(=O)c1ncn([C@@H]2O[C@H](CO)[C@@H](O)[C@H]2O)n1", "Potency": "inactive"},
      {"smiles": "COC(=O)CCCCC(=O)OC", "Potency": "inactive"},
      {"smiles": "CC(=O)OCCC(C)C", "Potency": "inactive"},
      {"smiles": "O=C(O)Cc1c[nH]c2ccccc12", "Potency": "inactive"},
      {"smiles": "Cc1cc(C)cc(O)c1", "Potency": "inactive"},
      {"smiles": "CC(=O)OCc1ccc2c(c1)OCO2", "Potency": "inactive"},
      {"smiles": "OB(O)O", "Potency": "inactive"},
      {"smiles": "CC(COCC(C)OC(=O)c1ccccc1)OC(=O)c1ccccc1", "note": "(stereo not given)", "Potency": "inactive"},
      {"smiles": "O=c1n(CCCN2CCN(c3cccc(Cl)c3)CC2)nc2ccccn12", "Potency": "inactive"},
      {"smiles": "C=C1C[C@]23C[C@@]1(O)CC[C@H]2[C@@]12C=C[C@H](O)[C@@](C)(C(=O)O1)[C@H]2[C@@H]3C(=O)O", "Potency": "inactive"},
      {"smiles": "CC1(C)C(=O)N(Cl)C(=O)N1Cl", "Potency": "inactive"},
      {"smiles": "COc1ccccc1[N+](=O)[O-]", "Potency": "inactive"},
      {"smiles": "COc1c(Cl)ccc(Cl)c1C(=O)O", "Potency": "inactive"},
      {"smiles": "CCCOCC(C)O", "note": "(stereo not given)", "Potency": "inactive"},
      {"smiles": "CO[Si](CCCNCCN)(OC)OC", "Potency": "inactive"},
      {"smiles": "NC1CCCCC1N", "note": "(stereo not given)", "Potency": "inactive"},
      {"smiles": "O=C(Cl)c1ccc(C(=O)Cl)cc1", "Potency": "inactive"},
      {"smiles": "COc1ccc(N)c(OC)c1", "Potency": "inactive"},
      {"smiles": "CN1Cc2c(N)cccc2C(c2ccccc2)C1", "note": "(stereo not given)", "Potency": "inactive"},
      {"smiles": "COc1cc(NC(=O)CC(C)=O)c(OC)cc1Cl", "Potency": "inactive"},
      {"smiles": "CC(=O)c1nccs1", "Potency": "inactive"},
      {"smiles": "CCCCCC(C)=O", "Potency": "inactive"},
      {"smiles": "O=C1O[C@H]([C@H](O)CO)C(O)=C1O", "Potency": "inactive"},
      {"smiles": "O=[N+]([O-])c1ccccc1C(F)(F)F", "Potency": "inactive"}
    ]}
  ]
}
